The values that follow come from PubChem BioAssay.

SMILES strings stand for the structures. Calls of active or inactive are those of the source. Unless noted, how the calls were made is not given here.

Test [1] is described as follows: compound effects on lung adenocarcinoma cell viability – A549, calcein-AM fluorescence, 48 h, basal, profiling panel (AID 1162). Further: test concentration not given here. As to conditions: higher = more signal.
Test [2] can be described thus: compound effects on differentiated 3T3-L1 adipocyte viability – cell-based, 3T3-L1 adipocytes, calcein-AM fluorescence, 48 h, basal, profiling panel (AID 1163). Further: test concentration not given here. As to conditions: 3T3-L1 adipocytes viability, higher = more signal.
A short description of test [3]: compound effects on hepatocellular carcinoma cell viability – HepG2, calcein-AM fluorescence, 48 h, basal, profiling panel (AID 1164). Further: test concentration not given here. As to conditions: higher = more signal.
Test [4] is described as follows: compound effects on multiple myeloma cell viability – MM1S, calcein-AM fluorescence, 48 h, basal, profiling panel (AID 1165).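 Further: viability of MM1S multiple myeloma cells under basal unstimulated conditions; test concentration not given here.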 To be noted: higher = more signal.
Test [5] in a line: calcein-AM signal in unstimulated myeloma cells – cell-based, calcein-AM fluorescence, 48 h, PK04 Diversity Set, profiling panel (AID 1166).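 Further: cells grown under basal conditions without added stimulus; test concentration not given here.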 As to conditions: RPMI8226 myeloma viability, higher = more signal.
A short description of test [6]: JC-1 mitochondrial signal, unstimulated HepG2 cells – cell-based, JC-1 fluorescence, 24 h, 100 nL compound, profiling panel (AID 1167). Further: test concentration not given here. To be noted: HepG2 mitochondrial potential, higher = more signal.
Test [7] in a line: JC-1 mitochondrial signal, unstimulated adipocytes – cell-based, JC-1 fluorescence, 3T3-L1 adipocytes, 24 h, 100 nL compound, profiling panel (AID 1168). Further: test concentration not given here. To be noted: JC-1 mitochondrial fluorescence, higher = more signal, called active from +8 up or from −8 down.
Test [8] in a line: JC-1 mitochondrial signal, unstimulated myeloma cells – cell-based, JC-1 fluorescence, RPMI8226, 24 h, 100 nL compound, profiling panel (AID 1169). Further: test concentration not given here. As to conditions: JC-1 mitochondrial potential fluorescence, higher = more signal.
A short description of test [9]: JC-1 mitochondrial signal, unstimulated MM1S myeloma – cell-based, JC-1 fluorescence, 24 h, 100 nL compound, profiling panel (AID 1170). Further: test concentration not given here. As to conditions: MM1S mitochondrial potential, higher = more signal.
Test [10] in a line: resazurin metabolic signal in A549 cells – cell-based, resazurin fluorescence, 24 h, PK04 Diversity Set, profiling panel (AID 1171). Further: test concentration not given here. As to conditions: A549 viability, higher = more signal, called active from +8 up or from −8 down. On the technique in general: Alamar Blue is a resazurin reagent that responds to reducing activity.
Test [11] can be described thus: resazurin metabolic signal in HepG2 cells – cell-based, resazurin fluorescence, 24 h, PK04 Diversity Set, profiling panel (AID 1172). Further: test concentration not given here. As to conditions: HepG2 viability, higher = more signal.
Test [12] is described as follows: budding yeast growth changes without added modifier – OD600, strain BY4716, 24 h, basal condition, primary screen (AID 1173). As to conditions: S. cerevisiae BY4716 growth, OD600, 24 h; higher = more signal, called active from +8 up or from −8 down.
Test [13] in a line: viability profiling in MM1S myeloma cells – cell-based, resazurin fluorescence, basal, 24 h, PK04 Diversity Set, profiling panel (AID 1174). Further: test concentration not given here. As to conditions: higher = more signal, called active from +8 up or from −8 down.
Test [14] concerns the target Dihydroorotate dehydrogenase (quinone), mitochondrial (Plasmodium falciparum (isolate 3D7)) (UniProt Q08210). The test can be described thus: inhibition of P. falciparum DHODH – biochemical, C-terminal His tag, absorbance 600 nm, primary screen (AID 1175).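 Further: recombinant parasite enzyme with a five histidine tag at its C terminus; test concentration not given here.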 To be noted: PfDHODH enzyme, DCIP absorbance 600 nm; higher = more signal, called active from +8 up or from −8 down.

The nature of test [15]: inhibition of PAO1 biofilm formation – strain PAO1, LB-PBS medium, absorbance 600 nm, primary screen (AID 1176). Further: test concentration not given here. To be noted: P. aeruginosa PAO1 growth/biofilm, A600, 12 h; higher = more signal.
Test [16] is described as follows: growth modulation of vineyard yeast isolate – strain RM11-1a, OD600, basal, 24 h, primary screen (AID 1177).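 Further: cultures grown under basal conditions with no added stressor; test concentration not given here.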 To be noted: S. cerevisiae RM11-1a growth, OD600, 24 h; higher = more signal, called active from +8 up or from −8 down.
The nature of test [17]: growth of efflux-deficient E. coli DRC39 – strain DRC39, OD650, 24 h, E. coli filamentation inducers, primary screen (AID 1178).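 Further: growth measured as culture turbidity by optical density at 650 nm; test concentration not given here.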 As to conditions: E. coli DRC39 acrAB, higher = more signal, called active from +8 up or from −8 down.
The nature of test [18]: growth of efflux-deficient E. coli DRC39 – strain DRC39, OD650, 48 h, E. coli filamentation inducers, primary screen (AID 1179).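 Further: screen aims at cell division blockers that make cells filament.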 As to conditions: E. coli DRC39 delta-acrAB growth, higher = more signal, called active from +8 up or from −8 down.
Test [19] can be described thus: viability profiling in RPMI8226 myeloma cells – cell-based, resazurin fluorescence, basal, 24 h, PK04 Diversity Set, profiling panel (AID 1180).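 Further: RPMI8826 multiple myeloma cell line at 5000 cells per well; test concentration not given here.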 To be noted: higher = more signal.
The target in test [20] is E3 ubiquitin-protein ligase XIAP (Homo sapiens) (UniProt P98170). Put plainly: small molecules binding XIAP protein – biophysical, small-molecule microarray, fluorescence 635 nm, primary screen (AID 1181).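 Further: score merges 667 nm emission and signal to noise over triplicate slides.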 As to conditions: higher = more signal.
Chain of E3 ubiquitin-protein ligase XIAP (Homo sapiens) (P98170 whole entry, looked up): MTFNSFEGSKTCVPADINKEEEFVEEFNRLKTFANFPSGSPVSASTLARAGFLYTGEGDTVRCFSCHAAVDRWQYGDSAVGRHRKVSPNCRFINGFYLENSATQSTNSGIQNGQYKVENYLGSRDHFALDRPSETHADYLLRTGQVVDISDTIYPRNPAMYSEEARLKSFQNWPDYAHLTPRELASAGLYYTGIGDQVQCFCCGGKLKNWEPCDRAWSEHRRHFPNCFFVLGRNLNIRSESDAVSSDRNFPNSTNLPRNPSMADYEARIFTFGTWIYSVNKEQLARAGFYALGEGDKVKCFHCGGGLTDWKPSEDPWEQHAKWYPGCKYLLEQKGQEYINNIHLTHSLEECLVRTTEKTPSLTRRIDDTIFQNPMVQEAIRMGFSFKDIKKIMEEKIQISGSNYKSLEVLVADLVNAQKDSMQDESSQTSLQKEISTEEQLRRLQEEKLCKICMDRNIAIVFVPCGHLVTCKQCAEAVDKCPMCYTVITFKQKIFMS

Chain of Dihydroorotate dehydrogenase (quinone), mitochondrial (Plasmodium falciparum (isolate 3D7)) (Q08210 whole entry, looked up): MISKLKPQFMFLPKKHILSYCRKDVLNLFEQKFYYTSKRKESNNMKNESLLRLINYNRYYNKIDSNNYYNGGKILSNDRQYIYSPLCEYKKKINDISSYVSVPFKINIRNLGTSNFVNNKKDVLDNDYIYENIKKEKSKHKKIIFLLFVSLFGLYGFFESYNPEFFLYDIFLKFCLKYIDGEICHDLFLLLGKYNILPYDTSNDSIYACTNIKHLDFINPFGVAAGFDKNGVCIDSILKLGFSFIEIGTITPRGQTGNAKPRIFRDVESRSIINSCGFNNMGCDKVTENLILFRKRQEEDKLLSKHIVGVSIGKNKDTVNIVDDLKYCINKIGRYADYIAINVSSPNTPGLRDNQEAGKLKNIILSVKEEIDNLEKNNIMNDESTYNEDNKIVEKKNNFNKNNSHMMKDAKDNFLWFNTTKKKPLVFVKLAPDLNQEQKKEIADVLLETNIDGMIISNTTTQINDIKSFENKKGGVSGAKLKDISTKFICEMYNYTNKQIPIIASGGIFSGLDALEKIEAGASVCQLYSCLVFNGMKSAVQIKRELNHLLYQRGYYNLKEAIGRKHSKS

As for `CCCCC(=C=CC[C@H](O)c1ccc(OCCO)cc1)C[C@H](O)c1ccccn1`, the z-score in test [1] was 1.47; in test [2], -0.398; in [3], 0.701; in test [4] it was -0.556; in test [5] it was -0.585; in [6] it was -0.0776. The z-score in test [7] was -0.794 (inactive); in [8], -0.485; in test [9], -0.603; in test [10] it was 1.07 (inactive); in [11], 0.325; in test [12] it was -0.265 (inactive). The z-score is 0.747 (inactive) in test [13]; -0.247 (inactive) in test [15]; 0.387 (inactive) in test [16]; 1.45 (inactive) in [17]; 0.949 (inactive) in [18]; 1.76 in [19]. For the same compound, the figures for the composite z-score in test [14] and in [20] were -2.06 (inactive) and -0.142, respectively.

As for `C=CCC(OC(C)=O)[C@@H]1[C@@H](N(Cc2ccc(-c3cccc(C(F)(F)F)c3)o2)C(=O)Cc2ccc(OC)cc2)c2cc(OCCCO)ccc2N1C(=O)c1ccc2ccccc2n1` (stereo not given in full), the z-score is -0.0093 in [1]; 0.341 in [2]; 0.279 in test [3]; -1.2 in test [4]; -2.3 in [5]; 2.12 in test [6]. Also, the z-score in test [7] is 0.253 (inactive); in [8], -0.616; in test [9], 1.42; in test [10], -1.25 (inactive); in test [11], -0.777; in test [12], -0.791 (inactive). The z-score is 0.271 (inactive) in test [13]; -0.817 (inactive) in test [15]; -0.188 (inactive) in test [16]; -0.267 (inactive) in test [17]; -0.446 (inactive) in test [18]; 0.0494 in [19]. Besides, the composite z-score in test [14] is -0.0941 (inactive); in test [20] it was 0.36.

As to `CO[C@H]1O[C@H](CO)[C@@H](OC(=O)Nc2ccc3c(c2)OCO3)[C@@H]2OC(=O)[C@@H](Cc3ccccc3)C/C=C/C[C@H](Cc3ccccc3)C(=O)O[C@@H]12`, the z-score was 1.9 in test [1]; -2.78 in test [2]; 0.843 in test [3]; -0.69 in test [4]; -0.197 in [5]; 0.186 in [6]. The z-score in test [7] was 0.912 (inactive); in test [8], -0.469; in test [9], -0.897; in [10], -1.64 (inactive); in test [11], -1.37; in test [12], 0.904 (inactive). In addition, the z-score in test [13] was -2.59 (inactive); in test [15], 0.509 (inactive); in [16], 2.14 (inactive); in test [17], 0.307 (inactive); in [18] it was 0.312 (inactive); in test [19] it was -1.38. Further, the composite z-score is -0.675 (inactive) in [14] and 0.785 in test [20].

For `COc1ccc(C(O)C2C=CC3C(=O)N(C)C(=O)C3N2Nc2ccc([N+](=O)[O-])cc2[N+](=O)[O-])cc1OCc1ccccc1` (stereo not given), the z-score in test [1] was -0.65; in [2], -0.861; in test [3], 0.166; in test [4], 0.106; in test [5] it was -0.499; in test [6] it was -0.475. Also, the z-score in test [7] is -0.74 (inactive); in test [8], 0.0687; in [9], -0.371; in [10] it was -0.682 (inactive); in [11], -0.448; in test [12] it was 0.944 (inactive). The z-score in test [13] was -1.27 (inactive); in test [15], -0.0067 (inactive); in test [16] it was 0.371 (inactive); in test [17], -0.98 (inactive); in [18], -0.383 (inactive); in test [19], -1.39. Also, the composite z-score in test [14] was 0.37 (inactive); in [20], 0.165.

With `NC(=O)NCC#Cc1ccc2c(c1)[C@]1(C(=O)N2)[C@H](C(=O)Nc2nc3ccccc3s2)[C@H]2C(=O)O[C@H](c3ccccc3)[C@H](c3ccccc3)N2[C@@H]1c1ccc(OCCO)cc1`, the z-score was -0.163 in test [1]; 0.466 in test [2]; -1.43 in [3]; -0.231 in test [4]; -0.349 in test [5]; -3.18 in [6]. The z-score was 0.272 (inactive) in [7]; -1.14 in [8]; -1.88 in [9]; 0.767 (inactive) in test [10]; 1.1 in test [11]; 1.12 (inactive) in test [12]. In addition, the z-score is 0.365 (inactive) in test [13]; 3.99 (inactive) in [15]; 1.27 (inactive) in test [16]; 0.426 (inactive) in test [17]; -0.221 (inactive) in [18]; -0.271 in test [19]. Further, the values for the composite z-score in [14] and in test [20] were -0.396 (inactive) and 0.013, respectively.

In the case of `COCC1=C([C@H](O)CCc2ccccc2)[C@H](CO)n2c(=O)n(-c3ccccc3)c(=O)n2C1`, the z-score in test [1] was 0.119; in test [2] it was 0.102; in test [3], 0.925; in test [4], 0.572; in test [5], -0.221; in test [6], -0.835. In addition, the z-score was -0.596 (inactive) in [7]; -0.309 in [8]; -1.37 in test [9]; -0.619 (inactive) in test [10]; -0.236 in [11]; -3.02 (inactive) in [12]. For the same compound, the z-score in [13] was 0.0444 (inactive); in test [15], 0.188 (inactive); in test [16] it was -1.94 (inactive); in [17], 1.19 (inactive); in [18], 1.32 (inactive); in [19], 0.113. The composite z-score in test [14] was -0.855 (inactive); in test [20], -0.0848.

For `[N-]=[N+]=NCc1ccccc1C[C@]1(C(=O)NCc2ccccc2)N=C(c2ccc(OCCCO)cc2)O[C@H]1c1ccccc1CN=[N+]=[N-]`, the z-score in test [1] is -1.42; in [2], 2.15; in test [3], -0.955; in [4], -1.23; in test [5], -1.69; in test [6], 0.247. The z-score in test [7] is -0.158 (inactive); in test [8], -0.899; in test [9] it was -0.214; in [10], -1.09 (inactive); in test [11], -0.907; in test [12], 0.831 (inactive). Also, the z-score in test [13] is -0.153 (inactive); in [15], 1.32 (inactive); in test [16], 0.832 (inactive); in test [17] it was 3.04 (inactive); in test [18] it was 1.01 (inactive); in [19] it was -0.28. The figures for the composite z-score in test [14] and in test [20] were 0.238 (inactive) and -0.0559, respectively.

With `[N-]=[N+]=Nc1ccccc1[C@@H]1OC(c2ccc(OCCCO)cc2)=N[C@]1(Cc1ccccc1)C(N)=O`, the z-score was 0.289 in test [1]; -0.186 in [2]; 0.765 in test [3]; -0.835 in [4]; -2.14 in test [5]; 0.308 in test [6]. In addition, the z-score in test [7] was 0.119 (inactive); in test [8], -0.719; in test [9] it was -0.789; in test [10], -0.199 (inactive); in [11] it was 1.2; in test [12] it was -0.821 (inactive). Besides, the z-score in test [13] was -0.622 (inactive); in test [15] it was -0.0558 (inactive); in test [16], 1.19 (inactive); in [17], 0.673 (inactive); in test [18], 0.481 (inactive); in test [19], -0.589. Besides, the composite z-score in test [14] is 0.474 (inactive); in test [20] it was 0.0838.
